This is an account of results in publication PMC7862700, “An all-to-all approach to the identification of sequence-specific readers for epigenetic DNA modifications on cytosine”.

What all share (assay): DAPPL (digital affinity profiling via proximity ligation, sequencing); 10 mM Tris-HCl pH 7.5, 50 mM NaCl, 1 mM DTT, 4% glycerol, room temperature, 30 min; GST-TFs on glutathione beads, 16-mer random dsDNA library, 0.1% formaldehyde crosslink after washing; high values mean tight binding
One experiment concerns the target T1, FLI1 (Homo sapiens, UniProt Q01543 1-452).
T1 sequence: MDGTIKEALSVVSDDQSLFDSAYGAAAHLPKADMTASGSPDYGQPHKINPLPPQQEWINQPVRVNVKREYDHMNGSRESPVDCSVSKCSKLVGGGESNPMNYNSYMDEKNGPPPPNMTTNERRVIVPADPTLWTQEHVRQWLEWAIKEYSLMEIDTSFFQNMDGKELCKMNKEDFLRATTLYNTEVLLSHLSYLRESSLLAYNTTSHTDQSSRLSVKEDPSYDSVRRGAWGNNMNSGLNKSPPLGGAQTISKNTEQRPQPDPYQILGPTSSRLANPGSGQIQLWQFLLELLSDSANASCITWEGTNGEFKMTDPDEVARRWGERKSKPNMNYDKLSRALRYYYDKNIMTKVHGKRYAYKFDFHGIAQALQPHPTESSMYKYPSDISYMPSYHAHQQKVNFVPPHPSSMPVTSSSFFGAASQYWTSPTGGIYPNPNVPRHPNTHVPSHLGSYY
As to conditions: protein: recombinant; tags: N-terminal GST; dsDNA, one strand shown. In outline:
(§1)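 A tag-only sample was pooled with DNA-barcoded human transcription factors that had been expressed in yeast as GST fusions and captured on glutathione beads. The pools were incubated for 30 min at room temperature with 200 nmole of a random double-stranded 16-mer DNA library in Tris/NaCl/DTT/glycerol buffer, then washed, crosslinked with 0.1% formaldehyde, proximity-ligated (BsaI/T4 ligase, 1 h, 37 °C), PCR-amplified and sequenced on an Illumina NextSeq500. Binding signal is each hexamer's read frequency for a factor divided by its frequency for the tag-only sample.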

In another experiment the target is T2, ELK1 (Homo sapiens, UniProt P19419 1-428).
T2 sequence: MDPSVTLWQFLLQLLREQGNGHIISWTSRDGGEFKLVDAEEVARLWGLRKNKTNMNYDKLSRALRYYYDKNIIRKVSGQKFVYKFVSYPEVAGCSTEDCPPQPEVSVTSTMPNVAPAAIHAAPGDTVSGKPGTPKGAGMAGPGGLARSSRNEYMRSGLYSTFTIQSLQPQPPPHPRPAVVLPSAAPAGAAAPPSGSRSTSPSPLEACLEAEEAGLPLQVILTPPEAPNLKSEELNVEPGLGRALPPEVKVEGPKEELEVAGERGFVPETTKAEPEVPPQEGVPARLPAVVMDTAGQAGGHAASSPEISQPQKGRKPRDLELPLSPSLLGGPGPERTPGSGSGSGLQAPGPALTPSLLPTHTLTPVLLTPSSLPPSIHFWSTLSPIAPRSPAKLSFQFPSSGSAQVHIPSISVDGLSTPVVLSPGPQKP
As to conditions: protein: recombinant; tags: N-terminal GST; dsDNA, one strand shown. In outline: as §1

For the next experiment, the target named is T3, GABPA (Homo sapiens, UniProt Q06546 1-454).
T3 sequence: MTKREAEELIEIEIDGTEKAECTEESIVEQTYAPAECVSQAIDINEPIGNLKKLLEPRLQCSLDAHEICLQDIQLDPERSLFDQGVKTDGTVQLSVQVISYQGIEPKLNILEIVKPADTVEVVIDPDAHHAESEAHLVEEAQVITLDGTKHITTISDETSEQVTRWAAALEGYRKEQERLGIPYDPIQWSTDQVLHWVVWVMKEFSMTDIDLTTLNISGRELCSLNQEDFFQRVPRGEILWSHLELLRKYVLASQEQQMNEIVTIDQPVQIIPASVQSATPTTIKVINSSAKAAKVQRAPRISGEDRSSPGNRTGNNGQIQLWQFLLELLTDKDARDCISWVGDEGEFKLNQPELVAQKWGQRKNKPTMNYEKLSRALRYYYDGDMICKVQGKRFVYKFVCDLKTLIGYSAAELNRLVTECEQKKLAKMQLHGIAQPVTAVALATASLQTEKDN
To be noted: protein: recombinant; tags: N-terminal GST; dsDNA, one strand shown. In outline: as §1

The target of the next experiment is T4, ERG (Homo sapiens, UniProt P11308 1-479).
T4 sequence: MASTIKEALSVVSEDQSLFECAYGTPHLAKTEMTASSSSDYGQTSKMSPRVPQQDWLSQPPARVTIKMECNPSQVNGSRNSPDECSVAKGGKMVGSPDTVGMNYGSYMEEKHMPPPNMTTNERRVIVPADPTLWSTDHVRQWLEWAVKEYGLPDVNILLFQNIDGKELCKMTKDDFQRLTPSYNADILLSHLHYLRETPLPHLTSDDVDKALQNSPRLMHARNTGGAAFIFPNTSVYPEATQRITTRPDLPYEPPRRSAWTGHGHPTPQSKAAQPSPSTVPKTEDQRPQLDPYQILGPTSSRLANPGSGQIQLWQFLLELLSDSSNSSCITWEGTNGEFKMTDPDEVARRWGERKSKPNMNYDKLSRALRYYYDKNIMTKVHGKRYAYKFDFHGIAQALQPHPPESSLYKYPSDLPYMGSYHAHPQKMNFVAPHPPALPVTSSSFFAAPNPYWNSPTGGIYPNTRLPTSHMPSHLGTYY
To be noted: protein: recombinant; tags: N-terminal GST; dsDNA, one strand shown. The gist of the method: as §1

In a further experiment the target is ELF1 (Homo sapiens, UniProt P32519 1-619). As to conditions: protein: recombinant; tags: N-terminal GST; dsDNA, one strand shown. The gist of the method: as §1
ELF1, sequence (P32519 whole entry): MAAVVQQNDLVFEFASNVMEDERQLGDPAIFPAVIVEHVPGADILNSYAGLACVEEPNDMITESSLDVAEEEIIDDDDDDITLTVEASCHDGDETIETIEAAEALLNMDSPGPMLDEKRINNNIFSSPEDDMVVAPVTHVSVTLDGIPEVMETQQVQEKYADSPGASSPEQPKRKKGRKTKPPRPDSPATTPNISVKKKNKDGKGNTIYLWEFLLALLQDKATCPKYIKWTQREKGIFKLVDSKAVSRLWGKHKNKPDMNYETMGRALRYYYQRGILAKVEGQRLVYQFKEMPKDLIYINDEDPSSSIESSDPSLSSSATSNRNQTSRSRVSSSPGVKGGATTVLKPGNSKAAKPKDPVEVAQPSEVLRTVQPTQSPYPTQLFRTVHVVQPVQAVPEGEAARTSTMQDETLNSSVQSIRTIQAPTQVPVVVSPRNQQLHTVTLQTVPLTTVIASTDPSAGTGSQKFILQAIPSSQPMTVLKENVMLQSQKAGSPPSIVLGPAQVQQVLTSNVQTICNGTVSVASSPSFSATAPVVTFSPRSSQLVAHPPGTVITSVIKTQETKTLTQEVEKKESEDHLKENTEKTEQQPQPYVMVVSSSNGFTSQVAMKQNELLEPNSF
In another experiment the target is T5, EHF (Homo sapiens, UniProt Q9NZC4 1-300).
T5 sequence: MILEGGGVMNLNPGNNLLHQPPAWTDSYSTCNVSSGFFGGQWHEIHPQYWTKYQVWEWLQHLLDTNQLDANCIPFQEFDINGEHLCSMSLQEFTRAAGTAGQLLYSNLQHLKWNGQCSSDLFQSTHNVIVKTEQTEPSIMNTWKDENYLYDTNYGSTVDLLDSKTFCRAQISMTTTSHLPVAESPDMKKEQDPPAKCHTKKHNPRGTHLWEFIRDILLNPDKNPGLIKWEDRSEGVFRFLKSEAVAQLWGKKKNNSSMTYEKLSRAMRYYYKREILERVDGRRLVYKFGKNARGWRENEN
To be noted: protein: recombinant; tags: N-terminal GST; dsDNA, one strand shown. In outline: as §1

The target in the next experiment is SPI1 (Homo sapiens, UniProt P17947 1-270). As to conditions: protein: recombinant; tags: N-terminal GST; dsDNA, one strand shown. The gist of the method:
as §1

For the next experiment, the target named is SPIB (Homo sapiens, UniProt Q01892 1-262). As to conditions: protein: recombinant; tags: N-terminal GST; dsDNA, one strand shown. The gist of the method: as §1
SPIB, sequence (Q01892 whole entry): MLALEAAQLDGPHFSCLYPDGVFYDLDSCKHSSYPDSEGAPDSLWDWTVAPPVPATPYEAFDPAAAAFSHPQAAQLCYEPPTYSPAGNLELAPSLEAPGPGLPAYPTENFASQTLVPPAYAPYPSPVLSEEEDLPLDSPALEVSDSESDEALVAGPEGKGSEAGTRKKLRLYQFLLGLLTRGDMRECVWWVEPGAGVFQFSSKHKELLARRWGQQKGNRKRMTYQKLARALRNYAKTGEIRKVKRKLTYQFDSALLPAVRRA
The next experiment has as its target T6, ELK3 (Homo sapiens, UniProt P41970 1-407).
T6 sequence: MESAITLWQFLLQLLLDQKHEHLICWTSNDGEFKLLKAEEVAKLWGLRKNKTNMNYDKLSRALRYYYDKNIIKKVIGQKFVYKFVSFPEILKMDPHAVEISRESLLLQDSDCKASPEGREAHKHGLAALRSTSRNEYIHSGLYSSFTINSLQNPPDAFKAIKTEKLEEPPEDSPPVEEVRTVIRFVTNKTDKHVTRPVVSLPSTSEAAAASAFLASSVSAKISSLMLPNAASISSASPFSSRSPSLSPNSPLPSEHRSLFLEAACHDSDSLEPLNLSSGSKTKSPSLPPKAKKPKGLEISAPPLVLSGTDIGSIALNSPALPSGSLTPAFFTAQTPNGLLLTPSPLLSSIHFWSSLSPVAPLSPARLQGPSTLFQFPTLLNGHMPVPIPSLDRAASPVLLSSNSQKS
To be noted: protein: recombinant; tags: N-terminal GST; dsDNA, one strand shown. In outline:
as §1

The next experiment deals with T7, FEV (Homo sapiens, UniProt Q99581 1-238).
T7 sequence: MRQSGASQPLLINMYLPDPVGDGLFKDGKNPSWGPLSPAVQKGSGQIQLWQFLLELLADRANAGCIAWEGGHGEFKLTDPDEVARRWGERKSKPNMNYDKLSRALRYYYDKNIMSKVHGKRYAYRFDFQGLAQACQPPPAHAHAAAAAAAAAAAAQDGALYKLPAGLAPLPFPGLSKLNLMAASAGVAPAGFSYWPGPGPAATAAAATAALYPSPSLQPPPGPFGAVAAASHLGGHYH
As to conditions: protein: recombinant; tags: N-terminal GST; dsDNA, one strand shown. The gist of the method:
as §1

A further experiment has as its target ETV5 (Homo sapiens, UniProt P41161 1-510). As to conditions: protein: recombinant; tags: N-terminal GST; dsDNA, one strand shown. In outline: as §1
Another experiment deals with HSF1 (Homo sapiens, UniProt Q00613 1-529). To be noted: protein: recombinant; tags: N-terminal GST; chain copies: 3; dsDNA, one strand shown. In outline:
as §1

The next experiment has as its target T8, SPIC (Homo sapiens, UniProt Q8N5J4 1-248).
T8 sequence: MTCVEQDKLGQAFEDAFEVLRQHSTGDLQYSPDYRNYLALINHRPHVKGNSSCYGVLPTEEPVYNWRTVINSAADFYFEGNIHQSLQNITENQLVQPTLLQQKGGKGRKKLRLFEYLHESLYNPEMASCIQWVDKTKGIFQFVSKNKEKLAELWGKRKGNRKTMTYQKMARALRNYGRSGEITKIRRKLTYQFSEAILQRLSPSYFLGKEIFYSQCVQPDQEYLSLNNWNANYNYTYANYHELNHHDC
As to conditions: protein: recombinant; tags: N-terminal GST; dsDNA, one strand shown. The gist of the method: as §1

Another experiment has as its target ELF4 (Homo sapiens, UniProt Q99607 1-663). To be noted: protein: recombinant; tags: N-terminal GST; dsDNA, one strand shown. In outline:
as §1

A further experiment addresses T9, ELK4 (Homo sapiens, UniProt P28324-2 1-405).
T9 sequence: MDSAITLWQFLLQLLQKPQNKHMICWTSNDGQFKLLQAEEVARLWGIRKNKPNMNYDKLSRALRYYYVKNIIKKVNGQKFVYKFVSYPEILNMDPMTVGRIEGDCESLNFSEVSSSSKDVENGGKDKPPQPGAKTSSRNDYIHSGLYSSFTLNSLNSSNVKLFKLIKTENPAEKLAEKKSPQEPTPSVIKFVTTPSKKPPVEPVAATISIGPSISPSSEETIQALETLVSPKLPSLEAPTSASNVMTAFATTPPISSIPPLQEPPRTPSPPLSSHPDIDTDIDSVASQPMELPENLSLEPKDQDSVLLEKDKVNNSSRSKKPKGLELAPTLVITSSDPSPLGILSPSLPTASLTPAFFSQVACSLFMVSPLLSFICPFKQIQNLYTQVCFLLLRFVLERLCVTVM
To be noted: protein: recombinant; tags: N-terminal GST; dsDNA, one strand shown. The gist of the method:
as §1

In the next experiment the target is T10, ETV2 (Homo sapiens, UniProt O00321 1-342).
T10 sequence: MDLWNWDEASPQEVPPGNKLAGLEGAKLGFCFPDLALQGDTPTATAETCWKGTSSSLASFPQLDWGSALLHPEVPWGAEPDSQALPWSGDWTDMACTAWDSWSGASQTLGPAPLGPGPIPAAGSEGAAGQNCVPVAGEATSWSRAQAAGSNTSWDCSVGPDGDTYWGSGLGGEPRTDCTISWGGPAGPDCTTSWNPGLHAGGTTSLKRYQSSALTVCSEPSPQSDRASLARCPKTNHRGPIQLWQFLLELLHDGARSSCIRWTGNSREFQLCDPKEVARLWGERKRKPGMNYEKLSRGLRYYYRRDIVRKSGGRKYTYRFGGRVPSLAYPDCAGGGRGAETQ
As to conditions: protein: recombinant; tags: N-terminal GST; dsDNA, one strand shown. The gist of the method: as §1

A further experiment has as its target T11, ELF3 (Homo sapiens, UniProt P78545 1-371).
T11 sequence: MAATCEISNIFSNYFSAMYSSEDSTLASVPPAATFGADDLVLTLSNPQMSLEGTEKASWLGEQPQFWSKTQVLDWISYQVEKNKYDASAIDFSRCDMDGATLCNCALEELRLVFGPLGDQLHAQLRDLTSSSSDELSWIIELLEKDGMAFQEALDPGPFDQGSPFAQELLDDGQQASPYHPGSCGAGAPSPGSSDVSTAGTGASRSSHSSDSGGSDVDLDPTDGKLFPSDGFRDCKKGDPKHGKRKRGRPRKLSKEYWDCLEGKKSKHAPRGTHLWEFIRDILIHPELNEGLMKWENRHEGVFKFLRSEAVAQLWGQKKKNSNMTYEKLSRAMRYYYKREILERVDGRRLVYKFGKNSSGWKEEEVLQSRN
As to conditions: protein: recombinant; tags: N-terminal GST; dsDNA, one strand shown. In outline: as §1

In another experiment the target is CRX (Homo sapiens, UniProt O43186 1-299). To be noted: protein: recombinant; tags: N-terminal GST; dsDNA, one strand shown. The gist of the method:
as §1

The next experiment addresses ETV1 (Homo sapiens, UniProt P50549 1-477). To be noted: protein: recombinant; tags: N-terminal GST; dsDNA, one strand shown. The gist of the method:
as §1

HSF1, sequence (Q00613 whole entry): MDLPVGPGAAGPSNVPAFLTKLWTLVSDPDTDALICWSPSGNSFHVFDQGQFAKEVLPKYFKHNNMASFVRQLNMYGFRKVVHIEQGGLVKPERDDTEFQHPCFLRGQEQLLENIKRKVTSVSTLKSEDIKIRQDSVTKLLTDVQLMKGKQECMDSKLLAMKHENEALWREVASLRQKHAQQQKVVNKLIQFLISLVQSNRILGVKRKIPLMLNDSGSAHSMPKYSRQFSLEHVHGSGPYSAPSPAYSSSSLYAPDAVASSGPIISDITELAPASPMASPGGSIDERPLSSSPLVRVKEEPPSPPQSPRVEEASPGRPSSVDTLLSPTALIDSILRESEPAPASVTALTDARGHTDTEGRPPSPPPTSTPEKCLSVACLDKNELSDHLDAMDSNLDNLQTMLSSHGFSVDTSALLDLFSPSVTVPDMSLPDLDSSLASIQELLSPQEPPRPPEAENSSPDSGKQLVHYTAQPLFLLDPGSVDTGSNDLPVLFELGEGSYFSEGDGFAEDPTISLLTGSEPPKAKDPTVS
CRX, sequence (O43186 whole entry): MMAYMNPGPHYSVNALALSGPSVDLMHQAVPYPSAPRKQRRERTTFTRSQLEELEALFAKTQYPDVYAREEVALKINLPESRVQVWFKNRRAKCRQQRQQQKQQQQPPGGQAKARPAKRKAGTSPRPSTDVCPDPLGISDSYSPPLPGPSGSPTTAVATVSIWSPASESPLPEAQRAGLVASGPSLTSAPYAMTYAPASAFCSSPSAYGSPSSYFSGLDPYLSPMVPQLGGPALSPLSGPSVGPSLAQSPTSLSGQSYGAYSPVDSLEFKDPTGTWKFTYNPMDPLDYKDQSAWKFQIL
ETV5, sequence (P41161 whole entry): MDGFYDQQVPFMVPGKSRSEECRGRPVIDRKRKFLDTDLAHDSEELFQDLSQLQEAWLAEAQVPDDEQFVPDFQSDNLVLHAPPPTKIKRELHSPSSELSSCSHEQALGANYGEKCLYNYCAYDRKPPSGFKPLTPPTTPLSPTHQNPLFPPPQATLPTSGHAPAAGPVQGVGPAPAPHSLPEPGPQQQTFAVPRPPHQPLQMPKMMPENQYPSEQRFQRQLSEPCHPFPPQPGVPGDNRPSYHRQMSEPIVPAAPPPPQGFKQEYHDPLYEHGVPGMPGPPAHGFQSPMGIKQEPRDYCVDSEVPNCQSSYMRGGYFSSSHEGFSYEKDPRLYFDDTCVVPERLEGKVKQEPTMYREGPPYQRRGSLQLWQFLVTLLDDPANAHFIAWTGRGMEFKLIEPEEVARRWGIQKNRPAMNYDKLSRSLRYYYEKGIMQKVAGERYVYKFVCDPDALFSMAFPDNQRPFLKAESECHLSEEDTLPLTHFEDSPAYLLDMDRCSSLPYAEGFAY
ETV1, sequence (P50549 whole entry): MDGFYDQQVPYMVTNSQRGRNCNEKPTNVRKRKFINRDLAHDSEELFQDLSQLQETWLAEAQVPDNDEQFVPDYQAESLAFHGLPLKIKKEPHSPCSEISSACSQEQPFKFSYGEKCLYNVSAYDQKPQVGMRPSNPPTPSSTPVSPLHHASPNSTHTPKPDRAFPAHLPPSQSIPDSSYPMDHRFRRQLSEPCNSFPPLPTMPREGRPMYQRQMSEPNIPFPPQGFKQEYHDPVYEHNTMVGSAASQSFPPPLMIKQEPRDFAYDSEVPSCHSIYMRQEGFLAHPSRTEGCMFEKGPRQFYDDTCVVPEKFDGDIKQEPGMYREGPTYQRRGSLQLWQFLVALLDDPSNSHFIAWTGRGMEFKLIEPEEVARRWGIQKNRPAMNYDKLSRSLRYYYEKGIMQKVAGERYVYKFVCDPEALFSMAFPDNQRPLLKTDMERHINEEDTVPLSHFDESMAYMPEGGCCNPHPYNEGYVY
ELF4, sequence (Q99607 whole entry): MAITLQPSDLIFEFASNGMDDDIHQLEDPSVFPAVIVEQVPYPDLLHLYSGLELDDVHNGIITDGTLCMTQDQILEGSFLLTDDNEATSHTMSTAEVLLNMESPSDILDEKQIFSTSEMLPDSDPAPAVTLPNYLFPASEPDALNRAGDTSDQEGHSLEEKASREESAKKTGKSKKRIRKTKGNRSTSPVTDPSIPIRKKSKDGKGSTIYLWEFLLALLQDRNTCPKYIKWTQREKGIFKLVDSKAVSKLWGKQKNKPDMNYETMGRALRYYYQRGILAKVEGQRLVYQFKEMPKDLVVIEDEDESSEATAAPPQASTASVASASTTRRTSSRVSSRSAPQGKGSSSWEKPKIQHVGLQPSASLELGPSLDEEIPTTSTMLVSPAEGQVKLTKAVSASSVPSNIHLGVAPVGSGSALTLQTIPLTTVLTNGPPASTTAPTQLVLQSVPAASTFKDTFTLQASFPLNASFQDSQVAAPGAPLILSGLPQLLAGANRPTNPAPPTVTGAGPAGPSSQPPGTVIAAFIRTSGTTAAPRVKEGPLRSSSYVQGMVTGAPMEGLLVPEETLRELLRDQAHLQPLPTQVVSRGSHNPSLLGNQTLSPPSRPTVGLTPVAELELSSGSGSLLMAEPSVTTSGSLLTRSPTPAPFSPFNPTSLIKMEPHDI

With CTAAAT, the binding signal was 1.34 fold enrichment (6-mer frequency, TF over GST control) with FLI1; 1.36 fold enrichment (6-mer frequency, TF over GST control) with ELK1; 1.31 fold enrichment (6-mer frequency, TF over GST control) with GABPA; 1.34 fold enrichment (6-mer frequency, TF over GST control) with ERG; 1.3 fold enrichment (6-mer frequency, TF over GST control) in the experiment with ELF1; 1.34 fold enrichment (6-mer frequency, TF over GST control) with EHF. In addition, the binding signal in the experiment with SPI1 was 1.37 fold enrichment (6-mer frequency, TF over GST control); with SPIB it was 1.38 fold enrichment (6-mer frequency, TF over GST control); with ELK3, 1.37 fold enrichment (6-mer frequency, TF over GST control); with FEV it was 1.3 fold enrichment (6-mer frequency, TF over GST control); in the experiment with ETV5, 1.42 fold enrichment (6-mer frequency, TF over GST control); in the experiment with HSF1 it was 1.59 fold enrichment (6-mer frequency, TF over GST control). For the same sequence, the binding signal with SPIC was 1.38 fold enrichment (6-mer frequency, TF over GST control); in the experiment with ELF4, 1.36 fold enrichment (6-mer frequency, TF over GST control); with ELK4 it was 1.42 fold enrichment (6-mer frequency, TF over GST control); in the experiment with ETV2, 1.33 fold enrichment (6-mer frequency, TF over GST control); with ELF3, 1.46 fold enrichment (6-mer frequency, TF over GST control); in the experiment with CRX, 1.9 fold enrichment (6-mer frequency, TF over GST control). Also, the binding signal in the experiment with ETV1 is 1.42 fold enrichment (6-mer frequency, TF over GST control).
